Inconclusive results are not listed. Entries that show only a call come without a potency. The source made the active and inactive calls. The call rests on the fitted dose curve; in most records, active means well fitted inhibition curve with a large enough effect; inconclusive means small, poorly fitted or top-dose-only effect; inactive means flat fitted curve, though single readings scatter.

For 33 molecules, Potency results are on record in PubChem BioAssay (NCATS).
Potency means the concentration at half of the fitted maximal effect.

The test is described as follows: P-glycoprotein substrates identified in KB-8-5-11 adenocarcinoma cell line, qHTS therapeutic library screen (AID 1346987). Further: nearly all actives have a fitted effect of over 65% in size. The settings on record: KB-8-5-11 (P-gp overexpressing) viability, CellTiter-Glo, 72 h; series mostly up to 44.5 µM. The method in brief: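 KB-8-5-11, a colchicine-selected P-gp-overexpressing KB-3-1 subline, was grown without colchicine for the assay. Cells were seeded at 500 cells/well, dosed in concentration-response and incubated 72 h at 37 degree C, 5% CO2. Viability was read by CellTiter-Glo luminescence.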
(In general: qHTS replaces the single test concentration by a dilution series.)
On to `CN(C)CCCOc1nn(Cc2ccccc2)c2ccccc12`, for which the Potency result is “inactive”.

Take `O=C1c2ccccc2C(=O)C1c1ccccc1`: the Potency entry is “inactive”.

Turning to `Cc1c(C(N)=O)cc([N+](=O)[O-])cc1[N+](=O)[O-]`, the Potency result was “inactive”.

On to `Cc1c(C)n(Cc2ccccc2)c2ccc(C(=O)OCCN(C)C)cc12`, for which the Potency is 23.1 µM (active).

For the molecule `CN1CCC(=C2c3ccccc3Sc3ccccc32)CC1`, the Potency is 9.2 µM (active).

As to `Cc1ccc(O)c2ncccc12`, the Potency result is “inactive”.

With `CC(=O)OCC(=O)[C@@]12N=C(C)O[C@@H]1C[C@H]1[C@@H]3CCC4=CC(=O)C=C[C@]4(C)[C@H]3[C@@H](O)C[C@@]12C`, the Potency result is “inactive”.

`C[C@]12C=CC(=O)C=C1CC[C@@H]1[C@@H]2[C@@H](O)C[C@@]2(C)[C@H]1CC[C@]2(O)C(=O)CO`: the Potency result was “inactive”.

On to `CCN1CCN(c2cc3c(cc2F)c(=O)c(C(=O)O)cn3C2CC2)CC1`, for which the Potency entry was “inactive”.

On to `CC(=O)Nc1c(I)cc(I)c(C(=O)O)c1I`, for which the Potency entry is “inactive”.

With `CCOC(=O)[C@H](CCc1ccccc1)N[C@@H](C)C(=O)N1Cc2ccccc2C[C@H]1C(=O)O`, the Potency entry is “inactive”.

Consider `CN1CCC[C@@H]1c1cccnc1`, for which the Potency result is “inactive”.

As to `Oc1cc(O)c2c(c1)O[C@H](c1ccc(O)c(O)c1)[C@H](O)C2`, the Potency entry is “inactive”.

Turning to `O=c1ccc2ccccc2o1`, the Potency entry was “inactive”.

Consider `CC1(C)O[C@@H]2C[C@H]3[C@@H]4CCC5=CC(=O)CC[C@]5(C)[C@@]4(F)[C@@H](O)C[C@]3(C)[C@]2(C(=O)CCl)O1`, for which the Potency entry is “inactive”.

In the case of `O=C1OCCN1/N=C/c1ccc([N+](=O)[O-])o1`, the Potency result was “inactive”.

For `CN=C(NC#N)Nc1ccc(C2=NNC(=O)CC2C)cc1` (stereo not drawn), the Potency result is “inactive”.

Regarding `CCCCC(=O)O[C@]1(C(=O)CO)CC[C@H]2[C@@H]3CCC4=CC(=O)CC[C@]4(C)[C@H]3[C@@H](O)C[C@@]21C`, the Potency entry is “inactive”.

Regarding `CCCCCC=CCC=CCCCCCCCC(=O)OCC`, the Potency result is “inactive”.

Consider `CN=C(NC#N)NCCSCc1csc(N=C(N)N)n1`, for which the Potency result was “inactive”.

As to `CCCCCCC[N+](CC)(CC)CCCCc1ccc(Cl)cc1`, the Potency result is “inactive”.

As for `O=C(O)CCCCC(=O)O`, the Potency result was “inactive”.

For `Cc1ncc(CSSCc2cnc(C)c(O)c2CO)c(CO)c1O`, the Potency result is “inactive”.

As for `CC(C)COC(=O)c1ccc(N)cc1`, the Potency result is “inactive”.

For `Cc1cc2c(cc1CC(=O)c1sccc1S(=O)(=O)Nc1onc(C)c1Cl)OCO2`, the Potency result was “inactive”.

Turning to `Cc1ccccc1C(=O)Nc1ccc(C(=O)N2CCCC(N(C)C)c3ccccc32)cc1` (stereo not drawn), the Potency is 5.8 µM (active).

For `C=C(CC)C(=O)c1ccc(OCC(=O)O)c(Cl)c1Cl`, the Potency entry is “inactive”.

For `CN1CCN(C(c2ccccc2)c2ccccc2)CC1`, the Potency entry was “inactive”.

As for `CCN(CC)CCNC(=O)COc1ccc(Cl)cc1`, the Potency result was “inactive”.

For `Cc1cc(N)c2cc(NC(=O)Nc3ccc4nc(C)cc(N)c4c3)ccc2n1`, the Potency entry is “inactive”.

In the case of `CN(C)CC/C=C1/c2ccccc2COc2ccc(CC(=O)O)cc21`, the Potency entry was “inactive”.

Consider `CC(C)(C(=O)c1cccnc1)c1cccnc1`, for which the Potency entry is “inactive”.

Consider `NC(CS)C(=O)O` (stereo not drawn), for which the Potency entry is “inactive”.
